Assay results: PubChem BioAssay (Tox21)
Results filed as inconclusive are left out. Activity calls are given as the source filed them. Unless noted, calls follow the shape of the dose curve; as a rule, active = well fitted curve in the direction sought with a large enough effect in the repeat runs; inconclusive = weak or mixed curves; inactive = no such curve, though single readings can be large; an effect the other way counts as inactive or inconclusive.

Assays:
[1] = qHTS assay to identify aromatase inhibitors - cell viability counter screen (AID 743084);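 also: cells stimulated with testosterone during compound exposure; nearly all actives have a fitted effect of over 55% in size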
[2] = biological target: Aryl hydrocarbon receptor (Homo sapiens) (UniProt P35869); assay: qHTS assay to identify small molecule that activate the aryl hydrocarbon receptor (AhR) signaling pathway (AID 743085);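 also: HG2L7.5c1 human HepG2 liver cells with stably integrated DRE-driven firefly reporter; series mostly up to about 70 µM; nearly all actives have a fitted effect of over 15% in size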
Sequence of Aryl hydrocarbon receptor (Homo sapiens) (P35869 whole entry, looked up): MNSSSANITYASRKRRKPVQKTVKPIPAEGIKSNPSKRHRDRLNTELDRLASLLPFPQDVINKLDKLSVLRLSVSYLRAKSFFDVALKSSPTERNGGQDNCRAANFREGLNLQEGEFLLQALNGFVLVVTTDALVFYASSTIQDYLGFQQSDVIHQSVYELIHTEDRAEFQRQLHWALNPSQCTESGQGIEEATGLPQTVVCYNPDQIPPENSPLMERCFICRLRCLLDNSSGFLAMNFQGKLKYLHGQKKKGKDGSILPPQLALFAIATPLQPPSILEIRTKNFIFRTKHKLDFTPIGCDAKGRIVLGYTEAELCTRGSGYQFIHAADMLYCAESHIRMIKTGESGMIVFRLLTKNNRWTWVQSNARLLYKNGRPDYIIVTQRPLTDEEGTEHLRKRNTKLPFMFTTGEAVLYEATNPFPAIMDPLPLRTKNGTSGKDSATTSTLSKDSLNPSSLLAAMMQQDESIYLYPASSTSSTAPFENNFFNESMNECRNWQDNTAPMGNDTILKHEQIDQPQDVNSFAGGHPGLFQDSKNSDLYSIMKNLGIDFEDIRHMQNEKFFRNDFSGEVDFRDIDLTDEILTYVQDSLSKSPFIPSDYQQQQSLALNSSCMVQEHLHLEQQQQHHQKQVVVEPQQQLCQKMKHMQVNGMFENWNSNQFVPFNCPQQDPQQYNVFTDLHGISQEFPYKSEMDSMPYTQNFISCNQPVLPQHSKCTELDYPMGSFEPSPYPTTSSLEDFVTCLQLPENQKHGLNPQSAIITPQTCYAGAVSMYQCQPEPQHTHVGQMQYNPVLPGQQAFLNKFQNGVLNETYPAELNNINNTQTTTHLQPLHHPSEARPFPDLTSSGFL
In short: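 HepG2 cells stably carrying a 20-DRE firefly luciferase reporter (HG2L7.5c1) treated with compound for 24 hr at 37C. Luciferase read by ONE-Glo luminescence, with CellTiter-Fluor viability read first.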

[3] = qHTS assay to identify small molecule that activate the aryl hydrocarbon receptor (AhR) signaling pathway - cell viability counter screen (AID 743086);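 also: HepG2 liver cells carrying the AhR DRE luciferase reporter; series mostly up to about 70 µM; nearly all actives have a fitted effect of over 45% in size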
In short: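 Cytotoxicity counter screen: CellTiter-Fluor signal (30 min, 37 C) in 4000 HepG2 cells/well carrying the DRE-luciferase reporter, following 24 h compound exposure at 37 C.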

[4] = biological target: Peroxisome proliferator-activated receptor gamma (Homo sapiens) (UniProt P37231); assay: qHTS assay to identify small molecule agonists of the peroxisome proliferator-activated receptor gamma (PPARg) signaling pathway (AID 743094; active = well fitted activation curve with a large enough effect in the signal ratio in the repeat runs, not every such curve was filed as active; the % refers to the signal ratio)
Sequence of Peroxisome proliferator-activated receptor gamma (Homo sapiens) (P37231 whole entry, looked up): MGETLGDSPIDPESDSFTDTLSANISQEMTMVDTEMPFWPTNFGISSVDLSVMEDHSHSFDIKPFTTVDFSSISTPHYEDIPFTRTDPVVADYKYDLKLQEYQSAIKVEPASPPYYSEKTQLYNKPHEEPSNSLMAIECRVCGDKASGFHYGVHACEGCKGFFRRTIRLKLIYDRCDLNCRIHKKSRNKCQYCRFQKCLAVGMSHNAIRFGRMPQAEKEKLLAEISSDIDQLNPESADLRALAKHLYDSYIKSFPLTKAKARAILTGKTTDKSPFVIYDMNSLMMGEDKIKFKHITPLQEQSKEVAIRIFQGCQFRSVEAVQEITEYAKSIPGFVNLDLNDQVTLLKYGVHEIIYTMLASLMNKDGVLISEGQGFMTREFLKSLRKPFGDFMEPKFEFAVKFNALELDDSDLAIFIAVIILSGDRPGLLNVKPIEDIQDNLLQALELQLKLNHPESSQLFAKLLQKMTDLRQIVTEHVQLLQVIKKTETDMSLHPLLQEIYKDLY
In short: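 Following 5 h plating at 37C, PPARg-bla HEK293H cells receive compound or DMSO for 17 h; fluorescence intensity is recorded after LiveBLAzer B/G loading for 1 h at room temperature.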

[5] = qHTS assay to identify small molecule antagonists of the peroxisome proliferator-activated receptor gamma (PPARg) signaling pathway - cell viability counter screen (AID 743194); also: nearly all actives have a fitted effect of over 55% in size
In short: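 Viability was measured as CellTiter-Glo luminescence in GeneBLAzer PPARg UAS-bla HEK293H cells. These cells had been exposed 17 h at 37 C to compounds together with rosiglitazone at 50 nM final, with the beta-lactamase readout taken in the same wells.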

[6] = qHTS assay for small molecule agonists of the antioxidant response element (ARE) signaling pathway (AID 743202; active = well fitted activation curve with a large enough effect in the signal ratio in the repeat runs, not every such curve was filed as active; the % refers to the signal ratio)
In short: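 Quantitative high-throughput format in HepG2 cells bearing an integrated ARE-beta-lactamase reporter. Compound exposure lasted 16 h at 37 C, and fluorescence was read 2 h after adding LiveBLAzer B/G substrate at room temperature.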

[7] = qHTS assay for small molecule agonists of the antioxidant response element (ARE) signaling pathway - cell viability counter screen (AID 743203; calls by dose curve; also: nearly all actives have a fitted effect of over 55% in size)
In short: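 Compounds in DMSO were pinned onto ARE-bla HepG2 cells plated 5 hrs earlier at 2,000 cells/well. Sixteen hours later at 37C/5% CO2, CellTiter-Glo was added and luminescence measured after 30 min at room temperature.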

[8] = qHTS assay for small molecule activators of the heat shock response signaling pathway - cell viability counter screen (AID 743209); also: nearly all actives have a fitted effect of over 50% in size
In short: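 Counter screen for cytotoxicity in HeLa HSE-bla reporter cells. Treatment was 5 h at 37 C; viability was detected by luminescent ATP assay (CellTiter-Glo) in the same wells as the beta-lactamase read.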

[9] = qHTS assay for small molecule activators of the heat shock response signaling pathway (AID 743210; active = well fitted activation curve with a large enough effect in the signal ratio in the repeat runs, with a control signal flat, not every such curve was filed as active; the % refers to the signal ratio;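 also: HeLa cells with beta-lactamase reporter driven by heat shock elements; series mostly up to about 63 µM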)
In short: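 HeLa HSE-bla cells, overnight plating; cpd in DMSO 5 h, 37 C; LiveBLAzer B/G FRET substrate 2.5 h RT; fluorescence intensity read.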

[10] = qHTS assay to identify small molecule agonists of the peroxisome proliferator-activated receptor delta (PPARd) signaling pathway - cell viability counter screen (AID 743211); also: nearly all actives have a fitted effect of over 55% in size
In short: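 PPARd-bla HEK293H cells (3000/well) were pre-incubated 5 h at 37 C, then exposed to compound for 17 h at 37 C. After 2 h with LiveBLAzer substrate, CellTiter-Glo was added to the same wells; luminescence read after 30 min at room temperature.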

[11] = biological target: Bile acid receptor (Homo sapiens) (UniProt Q96RI1); assay: qHTS assay to identify small molecule antagonists of the farnesoid-X-receptor (FXR) signaling pathway (AID 743217; active = well fitted inhibition curve with a large enough effect in the signal ratio in the repeat runs, not every such curve was filed as active; the % refers to the signal ratio)
Sequence of Bile acid receptor (Homo sapiens) (Q96RI1 whole entry, looked up): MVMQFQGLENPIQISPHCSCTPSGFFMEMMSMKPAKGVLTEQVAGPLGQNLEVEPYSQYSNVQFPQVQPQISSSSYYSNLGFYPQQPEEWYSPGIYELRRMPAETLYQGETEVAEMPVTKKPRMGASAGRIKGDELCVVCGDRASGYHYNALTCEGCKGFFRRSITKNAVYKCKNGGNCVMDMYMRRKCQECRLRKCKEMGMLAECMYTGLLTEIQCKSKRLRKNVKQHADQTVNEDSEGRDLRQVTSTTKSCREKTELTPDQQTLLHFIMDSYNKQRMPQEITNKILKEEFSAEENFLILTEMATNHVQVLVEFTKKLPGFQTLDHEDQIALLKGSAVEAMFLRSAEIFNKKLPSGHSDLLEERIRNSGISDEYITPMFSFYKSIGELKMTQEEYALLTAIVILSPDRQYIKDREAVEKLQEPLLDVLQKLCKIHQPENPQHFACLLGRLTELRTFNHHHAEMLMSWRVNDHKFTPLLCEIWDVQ
In short: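 In this cell-based antagonist screen, inhibition of CDCA-driven (50 uM final) UAS-beta-lactamase expression in HEK 293T cells was measured by FRET fluorescence following 16 h compound exposure at 37 °C.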

[12] = qHTS assay to identify small molecule agonists of the farnesoid-X-receptor (FXR) signaling pathway - cell viability counter screen (AID 743218); also: nearly all actives have a fitted effect of over 45% in size
In short: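 After 16 h at 37 C with test compounds, FXR-bla HEK 293T cells were given LiveBLAzer B/G substrate for 2 h at RT and then CellTiter-Glo; luminescence was taken after 30 min.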

[13] = biological target: Bile acid receptor (Homo sapiens) (UniProt Q96RI1); assay: qHTS assay to identify small molecule agonists of the farnesoid-X-receptor (FXR) signaling pathway (AID 743220; active = well fitted activation curve with a large enough effect in the signal ratio in the repeat runs, not every such curve was filed as active; the % refers to the signal ratio)
In short: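 Beta-lactamase reporter under UAS control in GeneBLAzer FXR HEK 293T cells (5000/well) measured with LiveBLAzer FRET substrate after 2 h at room temperature. Compound exposure lasted 16 h at 37C.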

[14] = qHTS assay to identify small molecule antagonists of the farnesoid-X-receptor (FXR) signaling pathway - cell viability counter screen (AID 743221; active = well fitted cell-killing curve with a large enough effect in the repeat runs, not every such curve was filed as active; also: nearly all actives have a fitted effect of over 50% in size)
In short: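 GeneBLAzer FXR-UAS-bla HEK 293T cells, compound plus chenodeoxycholic acid (50 uM final), 16 h at 37 C. CellTiter-Glo added to the same wells after the beta-lactamase read; luminescence read after 30 min at room temperature as viability.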

[15] = biological target: Vitamin D3 receptor (Homo sapiens) (UniProt P11473); assay: qHTS assay to identify small molecule agonists of the vitamin D receptor (VDR) signaling pathway (AID 743222; calls by dose curve)
Sequence of Vitamin D3 receptor (Homo sapiens) (P11473 whole entry, looked up): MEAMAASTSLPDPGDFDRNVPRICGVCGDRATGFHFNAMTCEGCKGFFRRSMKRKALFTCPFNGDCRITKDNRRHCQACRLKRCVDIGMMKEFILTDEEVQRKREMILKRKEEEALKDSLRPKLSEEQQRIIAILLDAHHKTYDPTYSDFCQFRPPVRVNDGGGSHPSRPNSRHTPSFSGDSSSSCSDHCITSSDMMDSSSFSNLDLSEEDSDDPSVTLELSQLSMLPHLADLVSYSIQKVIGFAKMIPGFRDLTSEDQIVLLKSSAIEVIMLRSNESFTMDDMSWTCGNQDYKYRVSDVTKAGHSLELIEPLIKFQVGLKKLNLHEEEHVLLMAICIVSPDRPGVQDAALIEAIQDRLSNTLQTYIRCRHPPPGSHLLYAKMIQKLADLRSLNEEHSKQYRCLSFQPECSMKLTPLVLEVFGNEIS
In short: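 VDR-bla cells were seeded, left 4 h, treated with compounds in DMSO for 16 h, incubated 2 h at RT with B/G FRET substrate, and read for fluorescence.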

[16] = biological target: Peroxisome proliferator-activated receptor delta (Homo sapiens) (UniProt Q03181); assay: qHTS assay to identify small molecule agonists of the peroxisome proliferator-activated receptor delta (PPARd) signaling pathway (AID 743212; calls by dose curve)
Sequence of Peroxisome proliferator-activated receptor delta (Homo sapiens) (Q03181 whole entry, looked up): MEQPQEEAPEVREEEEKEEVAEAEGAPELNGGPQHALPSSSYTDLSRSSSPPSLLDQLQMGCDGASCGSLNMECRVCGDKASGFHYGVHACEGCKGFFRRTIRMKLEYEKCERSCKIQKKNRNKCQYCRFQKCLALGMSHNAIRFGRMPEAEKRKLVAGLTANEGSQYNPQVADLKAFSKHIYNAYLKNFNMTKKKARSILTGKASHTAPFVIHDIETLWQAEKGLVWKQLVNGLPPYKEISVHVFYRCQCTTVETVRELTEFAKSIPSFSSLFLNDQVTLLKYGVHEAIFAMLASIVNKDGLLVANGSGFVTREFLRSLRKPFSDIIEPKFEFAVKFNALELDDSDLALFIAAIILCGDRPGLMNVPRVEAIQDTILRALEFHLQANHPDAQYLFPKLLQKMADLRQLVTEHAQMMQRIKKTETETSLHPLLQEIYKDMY
In short: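 HEK293H PPARd-bla cells; 5 h preincubation 37 C/5% CO2; compound (DMSO) 37 C; LiveBLAzer B/G FRET substrate 2 h RT; fluorescence intensity.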

[17] = qHTS assay to identify small molecule antagonists of the peroxisome proliferator-activated receptor delta (PPARd) signaling pathway - cell viability counter screen (AID 743213); also: nearly all actives have a fitted effect of over 50% in size
In short: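 PPARd-bla HEK293H cells (3000/well) got compound plus 300 nM L165041 agonist for 17 h at 37 C. Viability in the same wells came from CellTiter-Glo luminescence after 30 min at room temperature.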

[18] = biological target: Peroxisome proliferator-activated receptor delta (Homo sapiens) (UniProt Q03181); assay: qHTS assay to identify small molecule antagonists of the peroxisome proliferator-activated receptor delta (PPARd) signaling pathway (AID 743215; active = well fitted inhibition curve with a large enough effect in the signal ratio in the repeat runs, not every such curve was filed as active; the % refers to the signal ratio;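 also: cells stimulated with agonist L165041 at 300 nM final during compound exposure; series mostly up to about 62 µM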)
In short: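 With L165041 present at 300 nM final, compounds were incubated 17 h at 37 C on PPARd UAS-bla HEK293H cells. A FRET-based beta-lactamase substrate was then applied for 2 h at room temperature and fluorescence intensity recorded.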

[19] = biological target: Vitamin D3 receptor (Homo sapiens) (UniProt P11473); assay: qHTS assay to identify small molecule antagonists of the vitamin D receptor (VDR) signaling pathway (AID 743223; active = well fitted inhibition curve with a large enough effect in the signal ratio in the repeat runs, not every such curve was filed as active; the % refers to the signal ratio)
In short: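 VDR-bla cells were treated with compound plus 3 nM final 1alpha,25-dihydroxyvitamin D3 for 16 h at 37C. Beta-lactamase reporter read by B/G FRET substrate fluorescence after 2 h at room temperature. qHTS format.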

[20] = biological target: Peroxisome proliferator-activated receptor gamma (Homo sapiens) (UniProt P37231); assay: qHTS assay to identify small molecule antagonists of the peroxisome proliferator-activated receptor gamma (PPARg) signaling pathway (AID 743191; calls by dose curve; also: series mostly up to about 63 µM; nearly all actives have a fitted effect of over 30% in size)
In short: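 Beta-lactamase reporter under UAS control in HEK293H PPARg-bla cells; compound treatment 17 h at 37C. Read-out: fluorescence intensity after 1 h room-temperature incubation with LiveBLAzer B/G FRET substrate.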
% is scaled to controls: 0 for no effect and ±100 for the full control effect.

CCCCC(CC)C(=O)OC(C)C (centres undefined)
inactive: Potency [1] | Potency [2] | Potency [3] | outcome [4] | outcome [5] | Potency [6] | outcome [7] | outcome [8] | outcome [9] | outcome [10] | outcome [11] | Potency [12] | outcome [13] | outcome [14] | outcome [15]

CCCCC(=O)N(C)C
inactive: Potency [1] | Potency [2] | Potency [3] | outcome [5] | Potency [6] | outcome [7] | outcome [8] | outcome [9] | outcome [10] | outcome [16] | outcome [17] | outcome [18] | Potency [12] | outcome [14] | outcome [15] | outcome [19]

CCCCCCCC[Si](OCC)(OCC)OCC
inactive: Potency [1] | Potency [2] | Potency [3] | outcome [4] | outcome [5] | Potency [6] | outcome [7] | outcome [8] | outcome [9] | outcome [16] | outcome [17] | outcome [18] | outcome [14] | outcome [15] | outcome [19]

O=c1cc(O)c(Cl)c[nH]1
inactive: Potency [1] | Potency [2] | Potency [3] | Potency [20] | outcome [5] | outcome [7] | outcome [8] | outcome [9] | outcome [10] | outcome [16] | outcome [17] | outcome [11] | Potency [12] | outcome [13] | outcome [14] | outcome [15] | outcome [19]

NC(=O)NNC(N)=O
inactive: Potency [1] | Potency [2] | Potency [3] | outcome [4] | outcome [7] | outcome [8] | outcome [9] | outcome [10] | Potency [12] | outcome [13] | outcome [14] | outcome [15]

CCOC(=O)CCc1ccccc1
inactive: Potency [1] | Potency [3] | outcome [4] | Potency [20] | outcome [5] | Potency [6] | outcome [7] | outcome [8] | outcome [10] | outcome [16] | outcome [17] | outcome [18] | Potency [12] | outcome [13] | outcome [14] | outcome [15] | outcome [19]

O=CO
inactive: activity change, negative = cytotoxicity [1] -4.37% [at 8.47 µM] | activation [2] 0.579% [at 8.47 µM] | viability change, negative = cytotoxic [3] -0.0332% [at 8.47 µM] | activity change, negative = cytotoxicity [5] 15.3% [at 5.95 µM] | activation [6] -2.02% [at 8.36 µM] | activity change, negative = cytotoxicity [8] 8.14% [at 5.95 µM] | activation [9] -1.54% [at 5.95 µM] | activity change, negative = cytotoxicity [10] 1.94% [at 5.95 µM] | viability change, negative = cytotoxic [17] 11.9% [at 6.26 µM] | activity change, negative = inhibition [11] -0.433% [at 5.95 µM] | viability change, negative = cytotoxic [12] 0.465% [at 5.95 µM] | activation [13] -0.16% [at 5.95 µM] | activity change, negative = cytotoxicity [14] -2.88% [at 5.95 µM] | activation [15] -1.04% [at 6.01 µM] | activity change, negative = inhibition [19] 3.44% [at 6.95 µM]

Cc1ccc(S(=O)(=O)NC(=O)NC2CCCCCCC2)cc1
inactive: Potency [1] | Potency [2] | Potency [3] | outcome [5] | Potency [6] | outcome [7] | outcome [8] | outcome [10] | outcome [17] | Potency [12] | outcome [14] | outcome [15] | outcome [19]

O=C(c1ccc2c(c1)C(=O)OC2=O)c1ccc2c(c1)C(=O)OC2=O
inactive: Potency [1] | Potency [2] | Potency [3] | Potency [6] | outcome [7] | outcome [8] | outcome [9] | outcome [10] | outcome [16] | outcome [18] | outcome [11] | Potency [12] | outcome [13] | outcome [14] | outcome [15]

CN[C@@H]1[C@H](O)[C@H](NC)[C@H]2O[C@@]3(O)C(=O)C[C@@H](C)O[C@H]3O[C@@H]2[C@H]1O
inactive: Potency [1] | Potency [3] | outcome [4] | Potency [20] | outcome [5] | Potency [6] | outcome [7] | outcome [8] | outcome [9] | outcome [10] | outcome [17] | outcome [11] | Potency [12] | outcome [14] | outcome [15] | outcome [19]

CC(=O)c1ccc(OCC(=O)N2CCCCC2)cc1
inactive: Potency [1] | Potency [3] | outcome [4] | Potency [20] | outcome [5] | Potency [6] | outcome [7] | outcome [8] | outcome [9] | outcome [10] | outcome [16] | outcome [18] | Potency [12] | outcome [13] | outcome [14] | outcome [15] | outcome [19]

CC(C)(C)NCCO
inactive: Potency [1] | Potency [3] | outcome [4] | Potency [20] | outcome [5] | Potency [6] | outcome [7] | outcome [8] | outcome [9] | outcome [10] | outcome [16] | outcome [18] | Potency [12] | outcome [14] | outcome [15] | outcome [19]
